Data published in PubChem BioAssay (NCI).
Compounds without any hit were thinned out: in the full panel of roughly 83,000, 20% have a hit.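 The endpoint reported here, percent growth, reads 100 for growth as untreated, 0 for no net growth and -100 for all cells dead.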 The source made the active and inactive calls. How the source made its calls: active means growth percent below 10; inactive means the rest.

Tests used:
Test in all cases: NCI-60 one-dose screen, 48 h (100 = growth as untreated, 0 = no growth, -100 = all killed)
Details in all cases: 10 µM unless noted
NCI-H23 lung = system: NCI-H23 lung
NCI-H226 lung = system: NCI-H226 lung
NCI-H322M lung = system: NCI-H322M lung
HOP-62 NSCLC = system: HOP-62 NSCLC
NCI-H460 lung = system: NCI-H460 lung
HOP-92 NSCLC = system: HOP-92 NSCLC
NCI-H522 lung = system: NCI-H522 lung
A549/ATCC NSCLC = system: A549/ATCC NSCLC
786-0 renal = system: 786-0 renal
COLO 205 colon = system: COLO 205 colon
DU-145 prostate = system: DU-145 prostate
K-562 leukemia = system: K-562 leukemia
MALME-3M melanoma = system: MALME-3M melanoma
MDA-MB-231 breast = system: MDA-MB-231 breast
RXF 393 renal = system: RXF 393 renal
SF-268 CNS = system: SF-268 CNS
SF-295 CNS = system: SF-295 CNS
SF-539 CNS = system: SF-539 CNS
UACC-257 melanoma = system: UACC-257 melanoma
M14 melanoma = system: M14 melanoma

Measured: growth

c1ccc2cc(Cn3c[n+](Cc4ccc5ccccc5c4)c4ccccc43)ccc2c1
inactive: NCI-H226 lung 19.6% | NCI-H322M lung 34.6% | A549/ATCC NSCLC 30.9% | DU-145 prostate 15% | SF-539 CNS 17.7%
active: NCI-H23 lung -0.737% | HOP-62 NSCLC 3.98% | NCI-H460 lung -34.2% | HOP-92 NSCLC -27.7% | NCI-H522 lung -28.8% | 786-0 renal -68.2% | COLO 205 colon -80.7% | K-562 leukemia -49.7% | MALME-3M melanoma -17.8% | MDA-MB-231 breast -54.1% | RXF 393 renal -56.5% | SF-268 CNS -30.5% | SF-295 CNS 6.18% | UACC-257 melanoma -38.6% | M14 melanoma -80.6%

Cn1c(=O)c2c(c3ccccc31)OC(N)=C(C#N)C21C(=O)c2ccccc2C1=O
inactive: NCI-H23 lung 87.5% | NCI-H226 lung 81% | NCI-H322M lung 91.5% | HOP-62 NSCLC 80.3% | NCI-H460 lung 85% | HOP-92 NSCLC 92.8% | NCI-H522 lung 95.9% | A549/ATCC NSCLC 95.7% | 786-0 renal 95.1% | COLO 205 colon 102% | DU-145 prostate 107% | K-562 leukemia 111% | MALME-3M melanoma 86.5% | MDA-MB-231 breast 81.6% | RXF 393 renal 91% | SF-268 CNS 93% | SF-295 CNS 102% | SF-539 CNS 91.9% | UACC-257 melanoma 108% | M14 melanoma 87.2%

O=[N+]([O-])/C(=C\c1ccco1)c1ccccc1Cl
inactive: NCI-H23 lung 92.3% | NCI-H226 lung 90.3% | NCI-H322M lung 80.2% | HOP-62 NSCLC 76.2% | NCI-H460 lung 68.1% | HOP-92 NSCLC 33.2% | NCI-H522 lung 23.2% | A549/ATCC NSCLC 62.3% | COLO 205 colon 82.8% | DU-145 prostate 86.1% | K-562 leukemia 67.9% | MALME-3M melanoma 80.6% | MDA-MB-231 breast 87.9% | RXF 393 renal 67.1% | SF-268 CNS 87% | SF-295 CNS 102% | SF-539 CNS 91.7% | UACC-257 melanoma 66.7% | M14 melanoma 66.2%
active: 786-0 renal 9.35%

COc1ccc(OC)c(Nc2nnc(-c3ccc(Cl)cc3)o2)c1
inactive: NCI-H23 lung 75% | NCI-H226 lung 93.8% | NCI-H322M lung 56.9% | HOP-62 NSCLC 46.7% | NCI-H460 lung 18.8% | HOP-92 NSCLC 100% | NCI-H522 lung 89.9% | A549/ATCC NSCLC 44.7% | 786-0 renal 26.4% | COLO 205 colon 99.1% | DU-145 prostate 70% | K-562 leukemia 83.5% | MALME-3M melanoma 66.9% | MDA-MB-231 breast 85.6% | RXF 393 renal 90.4% | SF-268 CNS 55.4% | SF-295 CNS 29.2% | SF-539 CNS 50.7% | UACC-257 melanoma 104% | M14 melanoma 93.1%

CCN(CC)c1ccc(/C=N\NC(=O)c2cccc(Nc3ccnc(C(F)(F)F)c3)c2)c(O)c1
active: NCI-H226 lung -3.12% | NCI-H460 lung 1.17% | 786-0 renal 5.84% | COLO 205 colon -0.627% | RXF 393 renal -1.92% | SF-539 CNS -38.9%
inactive: NCI-H23 lung 39.5% | NCI-H322M lung 33% | HOP-62 NSCLC 29.5% | HOP-92 NSCLC 20.6% | NCI-H522 lung 41.5% | A549/ATCC NSCLC 31.3% | DU-145 prostate 23.1% | K-562 leukemia 92.3% | MALME-3M melanoma 24.4% | MDA-MB-231 breast 13.6% | SF-268 CNS 10.3% | SF-295 CNS 16.8% | UACC-257 melanoma 27.3% | M14 melanoma 21.2%

CCCCCCNc1nc(NCCCCCC)c2[nH]c(NCCCCCC)nc2n1
inactive: NCI-H23 lung 48.2% | NCI-H226 lung 92.1% | HOP-62 NSCLC 75.7% | NCI-H460 lung 48.1% | 786-0 renal 68.2% | DU-145 prostate 84.6% | MALME-3M melanoma 60.8% | RXF 393 renal 81% | SF-268 CNS 52.5% | SF-295 CNS 70.3% | SF-539 CNS 82.6% | UACC-257 melanoma 104% | M14 melanoma 79.5%
active: NCI-H322M lung 1.94% | HOP-92 NSCLC -12.9% | NCI-H522 lung -42% | A549/ATCC NSCLC 7.63% | COLO 205 colon -2.12% | K-562 leukemia -19.2% | MDA-MB-231 breast -2.45%

CN1CCN(Cc2cc(NC(=O)c3cccc(C#Cc4cccc5[nH]nc(N)c45)c3)cc(C(F)(F)F)c2)CC1
inactive: NCI-H23 lung 41.3% | NCI-H226 lung 24.6% | NCI-H322M lung 35.9% | HOP-62 NSCLC 42.4% | NCI-H522 lung 20.9% | A549/ATCC NSCLC 27.9% | 786-0 renal 24.9% | DU-145 prostate 33.9% | SF-268 CNS 40.5% | SF-295 CNS 26.3% | UACC-257 melanoma 57.8%
active: NCI-H460 lung -20.9% | HOP-92 NSCLC -28.4% | COLO 205 colon -35.3% | K-562 leukemia -42.3% | MALME-3M melanoma -54.7% | MDA-MB-231 breast -31% | RXF 393 renal -9.77% | SF-539 CNS -55.6% | M14 melanoma -53.1%

Cn1ccnc1C(=O)/C=C/c1ccc(C(=O)Nc2ccc(F)cc2)cc1
inactive: NCI-H23 lung 15.9% | NCI-H226 lung 13.8% | NCI-H322M lung 11% | HOP-92 NSCLC 11.1% | A549/ATCC NSCLC 10.8% | COLO 205 colon 25.8% | DU-145 prostate 19.9% | MALME-3M melanoma 66.4% | MDA-MB-231 breast 18.7% | SF-268 CNS 14.4% | UACC-257 melanoma 62.2% | M14 melanoma 17.6%
active: HOP-62 NSCLC 5.2% | NCI-H460 lung -44.5% | NCI-H522 lung 7.55% | 786-0 renal -35.2% | K-562 leukemia 4.37% | RXF 393 renal 5.96% | SF-295 CNS 6.55% | SF-539 CNS -40.1%

O=C1NC(=O)c2c1c1c3ccccc3[nH]c1c1oc3ccc(F)cc3c21
inactive: NCI-H23 lung 61.9% | NCI-H226 lung 54% | NCI-H322M lung 50.7% | HOP-62 NSCLC 64.8% | NCI-H460 lung 52.9% | HOP-92 NSCLC 70.1% | NCI-H522 lung 50.4% | A549/ATCC NSCLC 86% | 786-0 renal 90.3% | COLO 205 colon 79.4% | DU-145 prostate 77.4% | K-562 leukemia 78.4% | MALME-3M melanoma 48.6% | MDA-MB-231 breast 77.9% | RXF 393 renal 69.1% | SF-268 CNS 79.5% | SF-295 CNS 71% | SF-539 CNS 64.3% | UACC-257 melanoma 95.1% | M14 melanoma 45.1%

COc1ccc(C/C(C)=C(/c2ccc(OCCN3CCCCCC3)cc2)c2ccc(OC(=O)NCc3ccccc3)cc2)cc1
inactive: NCI-H23 lung 86.4% | NCI-H226 lung 101% | NCI-H322M lung 93.2% | HOP-62 NSCLC 91.1% | NCI-H460 lung 70.7% | HOP-92 NSCLC 56% | NCI-H522 lung 75.2% | A549/ATCC NSCLC 77% | 786-0 renal 83.5% | COLO 205 colon 85.7% | DU-145 prostate 95.6% | K-562 leukemia 28% | MALME-3M melanoma 95.2% | MDA-MB-231 breast 83.9% | RXF 393 renal 84% | SF-268 CNS 88.4% | SF-295 CNS 98.2% | SF-539 CNS 96.7% | UACC-257 melanoma 94.7% | M14 melanoma 95.6%

COc1ccc(-c2cn(-c3ccc(Cl)cc3)c(SCC(=O)c3ccc([N+](=O)[O-])cc3)n2)cc1
inactive: NCI-H23 lung 86.9% | NCI-H226 lung 91.3% | NCI-H322M lung 81.1% | HOP-62 NSCLC 50.4% | NCI-H460 lung 91.5% | HOP-92 NSCLC 28% | NCI-H522 lung 70.7% | A549/ATCC NSCLC 101% | 786-0 renal 52.9% | COLO 205 colon 110% | DU-145 prostate 102% | K-562 leukemia 102% | MALME-3M melanoma 87.9% | MDA-MB-231 breast 80% | RXF 393 renal 54.1% | SF-268 CNS 73.1% | SF-295 CNS 75.3% | SF-539 CNS 82.5% | UACC-257 melanoma 99.6% | M14 melanoma 92.4%

O=C1N[C@@H]2[C@@H](O)[C@@H](O)[C@H](O)C[C@H]2c2cc3c(c(O)c21)OCCO3
active: NCI-H23 lung -40.9% | NCI-H226 lung -11.3% | NCI-H322M lung -24.3% | HOP-62 NSCLC -26.5% | NCI-H460 lung 1.26% | HOP-92 NSCLC -20.1% | NCI-H522 lung -36.1% | A549/ATCC NSCLC -14.3% | 786-0 renal -1.5% | COLO 205 colon -49% | DU-145 prostate -2.39% | K-562 leukemia 1.56% | MALME-3M melanoma -23.8% | MDA-MB-231 breast -24.1% | RXF 393 renal -24.2% | SF-268 CNS -0.713% | SF-295 CNS -14.9% | SF-539 CNS -24.1% | UACC-257 melanoma -22.2% | M14 melanoma -45.7%

CC1CN=C(c2cccc(-c3ccc(-c4ccccc4)o3)c2)N1 (stereo not given)
inactive: NCI-H23 lung 27.6% | NCI-H226 lung 30% | HOP-62 NSCLC 39.9% | A549/ATCC NSCLC 12.2% | DU-145 prostate 37.4%
active: NCI-H322M lung 4.39% | NCI-H460 lung -25.5% | HOP-92 NSCLC -13.1% | NCI-H522 lung -64.5% | 786-0 renal -43.6% | COLO 205 colon -82.6% | K-562 leukemia -38.2% | MALME-3M melanoma -85.2% | MDA-MB-231 breast -51.5% | RXF 393 renal -67.8% | SF-268 CNS 3.07% | SF-295 CNS -49.1% | SF-539 CNS -72.2% | UACC-257 melanoma -58.5% | M14 melanoma -67.2%

NC(=O)c1c(NC(=O)c2ccc(Cl)cc2)sc2c1CCC(=O)C2
active: NCI-H522 lung 7.79%
inactive: NCI-H23 lung 51.6% | NCI-H226 lung 97.8% | NCI-H322M lung 94% | HOP-62 NSCLC 106% | NCI-H460 lung 100% | HOP-92 NSCLC 77.4% | A549/ATCC NSCLC 98.5% | 786-0 renal 94.3% | COLO 205 colon 75.9% | DU-145 prostate 98.6% | K-562 leukemia 13.9% | MALME-3M melanoma 92.7% | MDA-MB-231 breast 86.3% | RXF 393 renal 56.7% | SF-268 CNS 47.5% | SF-295 CNS 96.2% | SF-539 CNS 43.2% | UACC-257 melanoma 91.6% | M14 melanoma 51.5%
